Assay results taken from PubChem BioAssay (NCATS).
Records with an inconclusive call do not appear. Calls come from the whole dose curve; as a rule, active = well fitted activation curve with a large enough effect; inconclusive = small, poorly fitted or top-dose-only effect; inactive = no such curve, though single readings can be large or run the other way.

target: Rap guanine nucleotide exchange factor 4 (Homo sapiens) (UniProt Q8WZA2); assay: Confirmatory qHTS for agonist of cAMP-regulated guanine nucleotide exchange factor 4 (EPAC2) (AID 1645884); settings: EPAC2 GEF activity, Rap1B-BODIPY-GDP fluorescence; series mostly up to 154 µM; activation: at the top concentration;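 note: nucleotide exchange releases bodipy-GDP from Rap1 and this lowers its fluorescence; nearly all actives have a fitted effect of over 65% in size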
% is set by controls: 0 for no effect and ±100 for the full control effect.

Sequence of Rap guanine nucleotide exchange factor 4 (Homo sapiens) (Q8WZA2 whole entry, looked up): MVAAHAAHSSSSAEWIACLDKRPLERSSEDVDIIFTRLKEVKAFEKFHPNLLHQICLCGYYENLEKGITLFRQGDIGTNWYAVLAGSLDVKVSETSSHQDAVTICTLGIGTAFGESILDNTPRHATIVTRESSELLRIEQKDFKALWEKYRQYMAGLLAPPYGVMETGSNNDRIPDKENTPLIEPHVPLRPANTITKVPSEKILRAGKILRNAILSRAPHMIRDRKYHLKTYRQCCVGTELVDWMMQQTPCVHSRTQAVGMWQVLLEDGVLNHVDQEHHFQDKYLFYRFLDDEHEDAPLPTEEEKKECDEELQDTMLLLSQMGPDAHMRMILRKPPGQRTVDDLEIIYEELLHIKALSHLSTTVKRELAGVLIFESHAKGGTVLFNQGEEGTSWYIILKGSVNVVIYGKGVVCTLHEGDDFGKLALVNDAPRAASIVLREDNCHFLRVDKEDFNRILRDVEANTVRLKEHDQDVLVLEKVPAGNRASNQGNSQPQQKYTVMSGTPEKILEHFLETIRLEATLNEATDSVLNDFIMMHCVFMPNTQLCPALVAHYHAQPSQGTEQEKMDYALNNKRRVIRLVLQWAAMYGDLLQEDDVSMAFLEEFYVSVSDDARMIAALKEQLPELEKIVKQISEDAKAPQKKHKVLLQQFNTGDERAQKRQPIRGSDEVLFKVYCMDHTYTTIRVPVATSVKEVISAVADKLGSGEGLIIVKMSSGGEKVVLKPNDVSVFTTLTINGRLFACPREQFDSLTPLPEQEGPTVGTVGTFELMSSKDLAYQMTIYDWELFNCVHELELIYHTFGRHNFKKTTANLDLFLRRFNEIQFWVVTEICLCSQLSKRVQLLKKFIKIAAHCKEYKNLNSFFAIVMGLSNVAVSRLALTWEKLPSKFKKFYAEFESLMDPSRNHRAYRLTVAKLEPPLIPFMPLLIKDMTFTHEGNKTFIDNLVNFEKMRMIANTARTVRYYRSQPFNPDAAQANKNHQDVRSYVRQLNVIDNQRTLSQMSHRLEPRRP

activation, inactive:
COc1ccccc1[C@@]1(C)ON(c2ccccc2C(F)(F)F)C1=O 3.47%
O=C1C(O)=C(O)C(=O)c2ccccc21 1.27%
Cc1ccccc1C(=O)Nc1ccccc1N1CCCCC1 0%
CCCCOC(=O)CCn1c(=S)oc2ccccc21 11.9%
CCOC(=O)C1=C(C)N=c2s/c(=C/c3ccc(OCC(=O)O)cc3)c(=O)n2C1c1ccc(F)cc1 (stereo not given) -27.4%
FC(F)(F)C1=Nc2cccc3cccc(c23)N1 0.636%
COc1cccc(COC(=O)CSCC(=O)Nc2cccc(C)c2)c1OC 20.7%
CCN1CCN(c2ccc(S(=O)(=O)N3CCCCC3)cc2NC(=O)c2ccc([N+](=O)[O-])s2)CC1 -10.8%
COc1ccc(-c2nc(C)ncc2-c2ccc(Cl)cc2)c(O)c1 0%
Cc1ccc(S(=O)(=O)/N=C2\C=C(NS(=O)(=O)c3ccccc3)C(=O)c3ccccc32)c(C)c1 5.26% [at 17.1 µM, percent relative to cAMP agonist control]
COc1cc(NC(=O)c2ccccc2NS(=O)(=O)c2ccc(Cl)s2)cc(OC)c1 0%
Cc1ccc(S(=O)(=O)N2CCN(c3ncnc4sccc34)CC2)cc1C 12.5%
C/C(=N/NS(=O)(=O)c1ccc(C(C)(C)C)cc1)c1ccc2c(c1)OCO2 7.62% [at 17.1 µM, percent relative to cAMP agonist control]
O=C(Cc1c(Sc2ccccc2)c2ccccc2n1Cc1ccccc1)NCCO 9.29%
CN(CC(=O)Nc1ccc(F)cc1)C(=O)c1cc(-c2ccco2)nc2ccccc12 -3.47%
